# Rows were chosen to be rich in hits. Some 5.7% of all compounds tested hit in one or more screens of this group.
# IL-1B inflam inh: inflammasome signaling inhibition, IL-1 beta readout; THP-1 LPS/ATP IL-1B secretion, AlphaLISA, 16 h; hits give low values; activity change, % at 57.5 µM; 360,000 tested, 4.7% active; AID 743279; in the data active = activity change below about -50%; inconclusive = mostly about -30% to -49%; note: % is set by controls: 0 for no effect and ±100 for the full control effect
#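 THP-1 cells pretreated 1 hr with compounds (up to 57.5 uM final), then stimulated with LPS (250 ng/mL final) plus ATP (1.25 mM final); secreted IL-1B measured by AlphaLISA after 16 hr, decreased signal indicating inhibition.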
# TGFb inhibitor: blocks TGF-b signaling; HepG2 CAGA-GFP TGF-b/SMAD3 reporter, GFP fluorescence, 18 h; TGF-beta stimulated, 500 pg/mL final; Potency, µM (highest dose often 46.1 µM), without a hit: top-dose activity, negative = inhibition, actives largely listed as inhibitors; 410,000 tested, 1.2% active; AID 588855; note: potency is the fitted concentration of half-maximal effect; % is set by controls: 0 for no effect and ±100 for the full control effect; nearly all actives have a fitted effect of over 65% in size
#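 HEPG2 CAGA-GFP, 1000 cells/well; 2 h settle, 37 C; cpd via pin tool; TGF-b 500 pg/mL final; 18 h, 37 C; GFP imaging ex488/em500-530; %Activity normalised to -TGF-b and +DMSO controls; CRC fit, curve class.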
# HepG2 viability: kills HepG2 cells in TGF-b inhibitor counter-screen | Potency, µM (highest dose often 46.1 µM), without a hit: at the top dose activity change, negative = cytotoxicity, usual class: cytotoxic | 410,000 tested, 0.76% active | AID 588856 | HepG2 CAGA-GFP viability, ATP luminescence, 18 h; note: potency is the fitted concentration of half-maximal effect
#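 CellTiter-Glo luminescence gave cytotoxicity after 18 hours at 37 degrees C. The cells were HepG2 CAGA-GFP in 1% FBS DMEM, stimulated with 500 pg/mL TGF-beta after compound addition. %Activity was normalised to no-cell wells (complete cell-killing) and DMSO (no toxicity), and curves were fitted and classified.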
# ATXN2 expr inh: ATXN2 expression inhibition. Potency, µM (doses to about 57 µM), for the others: top-dose activity change, negative = inhibition, hits mostly inhibitors. 360,000 tested, 0.72% active. HEK-293 ATXN2-luciferase reporter, luminescence, 24 h; note: potency is the fitted concentration of half-maximal effect; % is set by controls: 0 for no effect and ±100 for the full control effect; nearly all actives have a fitted effect of over 55% in size
#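 ATXN2-luciferase reporter cells (luciferase flanked by upstream and downstream ATXN2 gene portions) were treated 24 h at 37 °C with compounds at up to 57 uM. SteadyGlo luminescence gave expression; GF-AFC fluorescence gave viability.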
# ATXN viability: viability counter-screen for ATXN expression inhibitors; 400,000 tested, 0.49% active; Potency, µM (highest dose often 56.7 µM), hits mostly cytotoxic; AID 651635; S2 cells (HEK-293 line with an ATXN2-luciferase reporter) viability, CellTiter-Fluor protease fluorescence, 24 h; note: potency is the fitted concentration of half-maximal effect; nearly all actives have a fitted effect of over 40% in size
# * marks the source's active call; other numbers are inactive results; i = inactive; ? = inconclusive; . = not tested or not shown; [ ] = another dose, or the depositor's remark. Unless noted, calls come from the whole dose curve; as a rule, active = well fitted curve in the direction sought with a large enough effect; inconclusive = small, poorly fitted or top-dose-only effect, or another doubt; inactive = no such curve, though single readings can be large; an effect the other way counts as inactive or inconclusive.
SMILES,IL-1B inflam inh,TGFb inhibitor,HepG2 viability,ATXN2 expr inh,ATXN viability
O=[N+]([O-])c1ccc(CSc2ccc(S(=O)(=O)N3CCCC3)cn2)cc1,0,?,4%,-24%,i
O=C(/C=C/c1ccccc1)NC(NC(=S)Nc1cccc(Cl)c1)C(Cl)(Cl)Cl (centres undefined),?,16µM*,10µM*,?,?
COc1ccc(N(C(=O)/C=C\C(=O)Nc2ccc(Cl)cc2)C(C(=O)NCc2ccco2)c2ccc(C)cc2)cc1 (centres undefined),.,13µM*,-45%,.,.
Cc1cc(C)c2nc(C(F)(F)F)c(C#N)c(N)c2c1,35,3%,-17%,17%,i
O=C1CC(C(=O)N2CCCC(c3nc(-c4ccncc4)ncc3-c3ccccc3)C2)C2(CCCCC2)O1 (centres undefined),.,.,.,.,i
O=C(CC(Sc1ccccc1)c1cccs1)c1ccco1 (centres undefined),-70*,-24%,-29%,0%,i
COc1cccc(C(=O)Nc2cccc(-c3cn4c(C)csc4n3)c2)c1OC,.,-5%,-40%,-25%,i
CCN1CCN(S(=O)(=O)c2ccc(Cl)c(C(=O)Nc3cc(Cl)ccc3N3CCOCC3)c2)CC1,-62*,0%,-11%,-5%,i
CC12CCC=CC1C(c1ccc(/C=C/c3ccccc3)cc1F)N(Cc1ccccc1)C2=O (centres undefined),.,-5%,-33%,.,.
CCOC(=O)c1c(NC(=O)C(C)Sc2cn(CCNC(=O)c3c(F)cccc3F)c3ccccc23)sc2c1CCC2 (centres undefined),.,22%,2%,-7%,?
c1ccc(-c2nc(-c3cnc4ccccc4n3)cs2)cc1,.,16%,-2%,.,.
Cc1ccc(/C=C/C(=O)c2ccc(N3CCOCC3)cc2)s1,?,-1%,-18%,48%[11.3 µM],.
CC(C)(C)n1ncc2c(=O)n(Cc3cccc(OC(F)F)c3)cnc21,.,-26%,-37%,.,.
Cc1c(C(=O)Nc2ccc(F)cc2)c2ccccn2c1CCc1ccncc1,-52*,-21%,0%,15%,i
C(=N\n1cnnc1)/c1cn(Cc2ccccc2)c2ccccc12,-12,13µM*,-74%,-16%,i
Clc1cccc[n+]1CCCCCC[n+]1ccccc1Cl,.,-4%,7%,.,.
CC(C)(C)CC(C)(C)N=C1Nc2ccc(Cl)cc2N[C@]12C[C@H]1CCCC(=O)N3CC[C@@H](C2)[C@@H]13,.,?,8.9µM*,.,.
CCOc1ccc(-c2nc(N)ncc2Oc2ccccc2Br)c(O)c1,-22,?,11µM*,-7%,i
COc1cccc(NC(=O)CN2C(=O)C3(SCC(=O)N3c3cc(C)cc(C)c3)c3ccccc32)c1 (centres undefined),.,1%,-9%,8%,i
Cc1ccc(/C=C/C(=O)c2c(C)cc(C)[nH]c2=O)cc1,-94*,-4%,-48%,?,?
CCc1c(C)nc(Nc2nc(C)c3ccc(OC)cc3n2)[nH]c1=O,-76*,3%,12%,4%,i
COc1ccccc1NC(=O)c1sc2nc(C)c(C(=O)Nc3ccc(C)cc3C)c(-c3ccco3)c2c1N,.,0%,12%,.,.
CC(C)NCCCC1(C(N)=O)c2ccccc2-c2ccccc21,.,.,.,3%,i
COC(=O)c1c(C)[nH]c(C(=O)OCC(=O)c2ccc(C)s2)c1C,-72*,1%,-7%,30%,i
O=C(CSc1nccn1Cc1ccco1)Nc1ccc(OC(F)(F)F)cc1,.,-1%,-19%,.,.
OCCOCCNc1ncnc2sc(-c3ccccc3)cc12,-18,-1%,-23%,1%,i
CCOc1ccccc1NC(=O)Cn1c(=O)nc(-c2ccccc2F)c2cc(Cl)ccc21,.,-5%,-12%,.,.
O=c1[nH]c(C2CCN(S(=O)(=O)c3cccc(C(F)(F)F)c3)CC2)nc2c1nnn2Cc1cccc(F)c1,-68*,?,-48%,?,i
CC(C(=O)N1CCN(Cc2ccccc2)CC1)c1ccc([N+](=O)[O-])cc1 (centres undefined),-16,-22%,-20%,9%,i
NC(=O)c1cc(-c2ccccc2)nc(N2CCCCCC2)n1,-16,?,-47%,-11%,i

# Source: PubChem BioAssay (National Center for Advancing Translational Sciences (NCATS))
